Unmarked numbers belong to inactive results. Inconclusive results are not listed. Active and inactive are the calls of the source. Unless noted, calls follow the shape of the dose curve; as a rule, active = well fitted curve in the direction sought with a large enough effect in the repeat runs; inconclusive = weak or mixed curves; inactive = no such curve, though single readings can be large; an effect the other way counts as inactive or inconclusive.

The nature of test [1]: qHTS assay to identify small molecule agonists of the hypoxia (HIF-1) signaling pathway - cell viability counter screen (AID 1224844; calls by dose curve; also: nearly all actives have a fitted effect of over 50% in size). An outline of the steps: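 Cytotoxicity measured by CellTiter-Glo ATP luminescence in the wells also read for beta-lactamase signal. Cells were HRE-bla ME-180 (2,000/well, 0.5% dialyzed FBS), exposed to compounds for 17 h at 37C.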
On the technique in general: Quantitative high-throughput screening tests each substance at several concentrations.

The nature of test [2]: qHTS assay to identify small molecule agonists of the hypoxia (HIF-1) signaling pathway (AID 1224846; active = well fitted activation curve with a large enough effect in the signal ratio in the repeat runs, not every such curve was filed as active; the % refers to the signal ratio). An outline of the steps:
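Compounds added to ME-180 cells carrying hypoxia-response-element beta-lactamase reporter (0.5% dialyzed FBS, 5 h preplating), 17 h at 37C; agonist activity detected by CCF4-AM B/G FRET read-out.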

Test [3] is described as follows: qHTS assay to identify small molecule agonists of H2AX - cell viability counter screen (AID 1224847; calls by dose curve; also: nearly all actives have a fitted effect of over 30% in size; also: potency is read from the fitted curve at half-maximal effect). Summed up: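 Counter-screen for viability: CellTiter-Glo ATP luminescence read after 3 h compound treatment (15-point titration, 0.76% DMSO final) of CHO-K1 cells at 37C, with 30 min room-temperature reagent incubation.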
Test [4] in a line: qHTS assay to identify small molecule antagonists of the estrogen related receptor (ERR) signaling pathway from Tox21 library (AID 1224848). Also: nearly all actives have a fitted effect of over 50% in size. Also: potency is read from the fitted curve at half-maximal effect. Summed up:
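Compounds dissolved in DMSO are pin-transferred onto ERR reporter cells (2,000 per well) that have settled for 6 h at 37 C. Plates then incubate 18 h at 37 C before ONE-Glo luciferase reagent and a luminescence read 30 min later.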

A short description of test [5]: qHTS RealTime-Glo MT Cell Viability Assay in HEK293 cells - 32 hour (AID 1224868). Also: top concentration of the series differs between compounds; nearly all actives have a fitted effect of over 50% in size. An outline of the steps:
(§1)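 Assay medium contained NanoLuc luciferase plus cell-permeant prosubstrate, added with HEK293 cells at 600 cells/well. After 5 h at 37 C/5% CO2 compounds were added; plates stayed at 37 C for 40 h with serial luminescence reads.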

Test [6] in a line: A CellTox Green Cytotoxicity Assay to monitor cytotoxicity in HEK293 cells - 0 hour (AID 1224869). Also: nearly all actives have a fitted effect of over 50% in size. Summed up:
(§2)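 Fluorescence from a DNA-binding dye excluded by viable cells was measured repeatedly in the same HEK293 wells (600 cells/well) during continuous compound exposure at 37 C. Each assay gives one read point: 0, 8, 16, 24, 32 or 40 h.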

Test [7] can be described thus: qHTS RealTime-Glo MT Cell Viability Assay in HepG2 cells - 40 hour (AID 1224870). Also: nearly all actives have a fitted effect of over 50% in size. Also: potency is read from the fitted curve at half-maximal effect. Summed up:
(§3)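 HepG2 cells (600/well) mixed with RealTime-Glo MT reagent, settled 5 h at 37 C/5% CO2 before compound addition. Nonlytic NanoLuc luminescence from viable-cell prosubstrate reduction read repeatedly during 40 h treatment at 37 C.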

The nature of test [8]: qHTS RealTime-Glo MT Cell Viability Assay in HEK293 cells - 16 hour (AID 1224872). Also: nearly all actives have a fitted effect of over 50% in size. Also: potency is read from the fitted curve at half-maximal effect. Summed up: as §1
Test [9] in a line: qHTS RealTime-Glo MT Cell Viability Assay in HepG2 cells - 8 hour (AID 1224873). Also: nearly all actives have a fitted effect of over 55% in size. Summed up: as §3
Test [10] in a line: qHTS RealTime-Glo MT Cell Viability Assay in HEK293 cells - 40 hour (AID 1224874). Also: nearly all actives have a fitted effect of over 50% in size. Also: potency is read from the fitted curve at half-maximal effect. Conditions: RealTime-Glo luminescence; max response: stronger effect = lower value. An outline of the steps:
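Luminescence, which tracks viable cell number through reduction of the prosubstrate to a NanoLuc substrate, was read over continuous 37 C culture. Cells (600/well) were premixed with reagent and rested 5 h before 23 nL of compound in DMSO was pinned.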

Test [11] in a line: A CellTox Green Cytotoxicity Assay to monitor cytotoxicity in HepG2 cells - 16 hour (AID 1224876). Also: nearly all actives have a fitted effect of over 45% in size. Also: potency is read from the fitted curve at half-maximal effect. Summed up: (§4)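 Real-time cytotoxicity: fluorescence of a cell-impermeant cyanine dye binding DNA of dead HepG2 cells, measured repeatedly (0–40 h) during compound exposure at 37 C. Cells seeded 600/well with reagent, dosed after 5 h.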
Test [12] in a line: qHTS RealTime-Glo MT Cell Viability Assay in HepG2 cells - 32 hour (AID 1224877). Also: nearly all actives have a fitted effect of over 55% in size. Also: potency is read from the fitted curve at half-maximal effect. An outline of the steps: (§5)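 qHTS, HepG2, 600 cells/well, RealTime-Glo (NanoLuc + prosubstrate) added with cells; 5 h preincubation; DMSO compound addition; 37 C; luminescence at 0/8/16/24/32/40 h.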
Test [13] can be described thus: A CellTox Green Cytotoxicity Assay to monitor cytotoxicity in HepG2 cells - 24 hour (AID 1224878). Also: nearly all actives have a fitted effect of over 45% in size. Also: potency is read from the fitted curve at half-maximal effect. An outline of the steps:
as §4

The nature of test [14]: A CellTox Green Cytotoxicity Assay to monitor cytotoxicity in HepG2 cells - 40 hour (AID 1224879). Also: nearly all actives have a fitted effect of over 40% in size. Also: potency is read from the fitted curve at half-maximal effect. An outline of the steps:
as §4

The nature of test [15]: qHTS RealTime-Glo MT Cell Viability Assay in HepG2 cells - 24 hour (AID 1224867). Also: nearly all actives have a fitted effect of over 50% in size. Also: potency is read from the fitted curve at half-maximal effect. An outline of the steps:
as §5

The nature of test [16]: A CellTox Green Cytotoxicity Assay to monitor cytotoxicity in HEK293 cells - 40 hour (AID 1224871). Also: nearly all actives have a fitted effect of over 45% in size. Also: potency is read from the fitted curve at half-maximal effect. An outline of the steps: as §2
A short description of test [17]: A CellTox Green Cytotoxicity Assay to monitor cytotoxicity in HEK293 cells - 24 hour (AID 1224875). Also: series mostly up to about 77 µM; nearly all actives have a fitted effect of over 45% in size. Summed up:
as §2

Test [18] is described as follows: qHTS assay to identify small molecule agonists of H2AX (AID 1224845; active = well fitted activation curve with a large enough effect in the signal ratio in the repeat runs, not every such curve was filed as active; the % refers to the signal ratio). Summed up: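 Wild-type CHO-K1 cells, plated overnight, exposed 3hr at 37C to 15 concentrations (0.76% DMSO final). Lysed, then HTRF anti-pH2AX (S139) cryptate and anti-H2AX-d2 antibodies, 24 hr room temperature; 665/620 nm emission read.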
% is scaled to controls: 0 for no effect and ±100 for the full control effect.

`O=C1c2ccccc2C(=O)c2c(O)ccc(O)c21`: the Potency result in test [1], in test [3], in test [4], in test [5], in [6] and in test [7] was “inactive” throughout. Moreover, the Potency result in test [8], in [9] and in test [12] was “inactive” in each case. Further, the compound was called inactive in test [2]. Further, the max response in test [10] is 5.32%. Also, the Potency in test [11], in test [13] and in test [14] was 24.5 µM (active) throughout.
Take `CCN(Cc1cccc(S(=O)(=O)O)c1)c1ccc(C(=C2C=CC(=[N+](CC)Cc3cccc(S(=O)(=O)O)c3)C=C2)c2ccccc2S(=O)(=O)[O-])cc1`: the Potency in test [3] was 25.4 µM (active); in [4], 15.4 µM (active). In addition, the Potency entry in [15], in test [5], in test [6], in test [7], in [16] and in [8] was “inactive” throughout. Moreover, the Potency result in [9], in test [17], in [11], in [12], in test [13] and in test [14] was “inactive” throughout. Besides, the max response in test [10] was -0.266%.
Regarding `CC[C@H]1OC(=O)[C@H](C)[C@@H](O[C@H]2C[C@@](C)(OC)[C@@H](O)[C@H](C)O2)[C@H](C)[C@@H](O[C@@H]2O[C@H](C)C[C@H](N(C)C)[C@H]2O)[C@](C)(O)C[C@@H](C)CN(C)[C@H](C)[C@@H](O)[C@]1(C)O`, the Potency entry in test [1], in [18], in test [3], in [15], in [6] and in [16] was “inactive” in each case. Moreover, the Potency entry in test [8], in [9], in [17], in test [11], in test [12] and in [13] was “inactive” throughout. Also, the Potency entry in [14] was “inactive”.
In the case of `CC(=O)OCC(=O)[C@@]1(OC(C)=O)[C@@H](C)C[C@H]2[C@@H]3C[C@H](F)C4=CC(=O)C=C[C@]4(C)[C@@]3(F)[C@@H](O)C[C@@]21C`, the Potency result in test [18], in test [15], in test [5], in [6], in test [7] and in test [16] was “inactive” in each case. Moreover, the Potency entry in test [8], in test [9], in [17], in test [11], in test [12] and in test [13] was “inactive” in each case. Besides, the Potency entry in test [14] is “inactive”. Moreover, the max response in test [10] is -24.6%.
Regarding `CO[C@@H]1[C@@H](OC)[C@H](C)[C@@](O)(CC(=O)O)O[C@H]1[C@H](C)[C@H]1O[C@@]2(CC[C@@](C)([C@H]3CC[C@@](C)([C@@H]4O[C@@H]([C@H]5O[C@](C)(O)[C@H](C)C[C@@H]5C)C[C@@H]4OC4C[C@H](OC)[C@@H](OC)[C@H](C)O4)O3)O2)C[C@H](O)[C@H]1C` (stereo not given in full), the Potency entry in test [18], in test [6] and in [17] was “inactive” throughout. For the same compound, the Potency in [15] was 5.35 µM (active); in test [7], 6.01 µM (active); in test [16] it was 4.77 µM (active); in [8], 5.35 µM (active); in test [10], 2.39 µM (active); in [12], 5.35 µM (active). In addition, the Potency was 12 µM (active) in test [13] and 6.74 µM (active) in [14].
For `CC1CCCO1` (stereo not given), the Potency result in test [1], in test [18], in test [3], in test [15], in [5] and in [6] was “inactive” in each case. Also, the Potency result in test [7], in [16], in [8], in [9], in test [17] and in [11] was “inactive” in each case. The Potency result in test [12], in [13] and in test [14] was “inactive” throughout. In [10], the max response is 5.81%.
Turning to `Nc1ccc(NC(=O)c2ccc(N)cc2)cc1`, the Potency entry in test [1], in test [3], in [4], in [15], in test [6] and in [7] was “inactive” in each case. Besides, the Potency entry in [16], in test [8], in test [9], in test [17], in [11] and in test [12] was “inactive” in each case. Moreover, the Potency result in test [13] and in [14] was “inactive” throughout. Also, in test [2], the outcome was inactive. Also, in [10], the max response was -13%.
Take `CCOCCC(=O)OCC`: the Potency entry in test [18], in test [3], in test [15], in test [5], in test [6] and in [7] was “inactive” throughout. Besides, the Potency entry in test [16], in test [8], in [9], in test [17], in test [11] and in test [12] was “inactive” each time. For the same compound, the Potency entry in test [13] and in test [14] was “inactive” throughout. In test [2], the call was inactive. Besides, the max response in test [10] is 4.01%.

(Values after PubChem BioAssay (Tox21).)
